Laboratory results reported in PubChem BioAssay AID1159580 (chemical genetic matrix, 2015).
Screen size: about 5,500 compounds; about 2,000 (36%) were called active. Another 18% or so got no clear call; they are omitted. No stated cut-off is given here; in the data, active means normalized growth mostly below about 0.91 (no sharp cut-off); inconclusive means no clear call, values can overlap the other calls; inactive means mostly above about 0.92. The list shows a part of the results.

Experiment: chemical genetic growth profiling, strain panel (AID 1159580);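 further: tested at 20 µM; growth read once vehicle control cultures reached saturation at 30 °C; 1 = growth at the plate median or of vehicle wells; lower values mean less growth of the strain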
Conditions: S. cerevisiae deletion strains, growth OD
[1] = locus YHR030C, strain SLT2, active compounds read low

Measured: normalized growth

O=C1NCCN=C(c2ccccc2)c2ccccc21
inactive: locus YAL013W, strain DEP1, active compounds read low 0.999 | locus YBR229C, strain ROT2, active compounds read low 1 | locus YCL061C, strain MRC1, active compounds read low 0.99 | locus YDL101C, strain DUN1, active compounds read low 0.984 | locus YDL134C, strain PPH21, active compounds read low 1.01 | locus YDR150W, strain NUM1, active compounds read low 0.911 | locus YEL061C, strain CIN8, active compounds read low 0.995 | locus YGR078C, strain PAC10, active compounds read low 0.99 | [1] 1.03 | locus YHR087W, strain rtc3, active compounds read low 0.999 | locus YJL187C, strain SWE1, active compounds read low 0.997 | locus YJR043C, strain POL32, active compounds read low 0.995 | locus YJR075W, strain HOC1, active compounds read low 1.01 | locus YLR039C, strain RIC1, active compounds read low 0.985 | locus YLR058C, strain SHM2 (second series), active compounds read low 0.998 | locus YLR085C, strain ARP6, active compounds read low 1.01 | locus YLR262C, strain YPT6, active compounds read low 0.968 | locus YML094W, strain GIM5, active compounds read low 0.98 | locus YMR219W, strain ESC1, active compounds read low 0.999 | locus YMR263W, strain SAP30, active compounds read low 0.973 | locus YMR307W, strain GAS1, active compounds read low 0.994 | locus YNL153C, strain GIM3, active compounds read low 0.99 | locus YNL298W, strain CLA4 (second series), active compounds read low 1.01 | locus YNL322C, strain KRE1, active compounds read low 0.994 | locus YNR030W, strain Alg12, active compounds read low 1 | locus YOL006C, strain TOP1, active compounds read low 1 | locus YPL055C, strain LGE1, active compounds read low 0.956 | locus YPL241C, strain CIN2, active compounds read low 0.976 | locus YPR135W, strain CTF4, active compounds read low 1.01

CC(=O)c1ccc[nH]1
inactive: locus YAL021C, strain ccr4, active compounds read low 1.01 | locus YAL026C, strain drs2, active compounds read low 1 | locus YAL030W, strain snc1, active compounds read low 0.997 | locus YBL061C, strain skt5, active compounds read low 0.996 | locus YBR009C, strain hhf1, active compounds read low 1.02 | locus YBR023C, strain chs3, active compounds read low 0.998 | locus YBR171W, strain sec66, active compounds read low 1.01 | locus YBR231C, strain swc5, active compounds read low 1 | locus YBR279W, strain paf1, active compounds read low 1.01 | locus YCL011C, strain gbp2, active compounds read low 1 | locus YCL016C, strain dcc1, active compounds read low 0.997 | locus YCL069W, strain vba3, active compounds read low 1 | locus YCR088W, strain abp1, active compounds read low 1.01 | locus YDL005C, strain med2, active compounds read low 0.99 | locus YDL040C, strain nat1, active compounds read low 0.998 | locus YDR001C, strain nth1, active compounds read low 1 | locus YDR069C, strain doa4, active compounds read low 1.01 | locus YDR137W, strain rgp1, active compounds read low 0.98 | locus YDR159W, strain sac3, active compounds read low 0.975 | locus YDR195W, strain ref2 0.979 | locus YDR297W, strain sur2, active compounds read low 1.01 | locus YDR334W, strain swr1, active compounds read low 0.995 | locus YDR335W, strain msn5, active compounds read low 0.993 | locus YDR392W, strain spt3, active compounds read low 1.01 | locus YEL003W, strain gim4, active compounds read low 0.998 | locus YEL037C, strain rad23, active compounds read low 1 | locus YEL061C, strain CIN8 (second series), active compounds read low 1.01 | locus YER015W, strain faa2, active compounds read low 1 | locus YER016W, strain bim1, active compounds read low 0.995 | locus YER111C, strain swi4, active compounds read low 0.994 | locus YER155C, strain BEM2 (second series), active compounds read low 0.994 | locus YFR010W, strain ubp6, active compounds read low 1 | locus YGL167C, strain pmr1, active compounds read low 0.988 | locus YGL173C, strain kem1, active compounds read low 0.998 | locus YGL227W, strain vid30, active compounds read low 0.996 | locus YGL240W, strain doc1, active compounds read low 1 | locus YGL253W, strain hxk2, active compounds read low 1 | locus YHR013C, strain ard1, active compounds read low 1.01 | locus YHR027C, strain rpn1, active compounds read low 0.991 | [1] 1 | locus YHR079C, strain IRE1, active compounds read low 0.992 | locus YHR142W, strain chs7, active compounds read low 1 | locus YJL092W, strain hpr5, active compounds read low 0.992 | locus YJL095W, strain BCK1 (second series), active compounds read low 0.988 | locus YJL095W, strain BCK1, active compounds read low 0.988 | locus YJL115W, strain asf1, active compounds read low 0.993 | locus YJL129C, strain trk1, active compounds read low 0.988 | locus YJL154C, strain vps35, active compounds read low 0.996 | locus YJL164C, strain tpk1, active compounds read low 1.01 | locus YJL166W, strain qcr8, active compounds read low 1.01 | locus YJR066W, strain TOR1, active compounds read low 0.942 | locus YKL160W, strain elf1, active compounds read low 1 | locus YKR026C, strain gcn3, active compounds read low 0.998 | locus YKR091W, strain srl3, active compounds read low 0.999 | locus YLL001W, strain dnm1, active compounds read low 1.01 | locus YLL026W, active compounds read low 1 | locus YLL041C, strain sdh2, active compounds read low 1 | locus YLR027C, strain aat2, active compounds read low 1 | locus YLR113W, strain HOG1, active compounds read low 1 | locus YLR221C, strain rsa3, active compounds read low 1.01 | locus YLR258W, strain gsy2, active compounds read low 1.01 | locus YLR262C, strain YPT6 (second series), active compounds read low 1.03 | locus YLR320W, strain mms22, active compounds read low 1 | locus YLR342W, strain FKS1, active compounds read low 0.999 | locus YLR357W, strain rsc2, active compounds read low 0.971 | locus YLR370C, strain arc18, active compounds read low 0.994 | locus YLR384C, strain iki3, active compounds read low 0.997 | locus YML120C, strain ndi1, active compounds read low 1.01 | locus YMR058W, strain fet3, active compounds read low 0.997 | locus YMR125W, strain sto1, active compounds read low 0.997 | locus YMR129W, active compounds read low 0.996 | locus YMR205C, strain PFK2, active compounds read low 1.01 | locus YMR231W, strain pep5, active compounds read low 1 | locus YNL071W, strain lat1, active compounds read low 1 | locus YNL183C, strain NPR1, active compounds read low 0.902 | locus YNL209W, strain ssb2, active compounds read low 1.01 | locus YNL248C, strain rpa49, active compounds read low 0.98 | locus YNL322C, strain KRE1 (second series), active compounds read low 0.986 | locus YNR049C, strain mso1, active compounds read low 1.01 | locus YOR001W, strain rrp6, active compounds read low 1 | locus YOR070C, strain gyp1, active compounds read low 1.01 | locus YOR080W, strain dia2, active compounds read low 1 | locus YOR083W, strain WHI5, active compounds read low 1 | locus YOR106W, strain vam3, active compounds read low 0.985 | locus YOR231W, strain MKK1, active compounds read low 1.02 | locus YOR265W, strain rbl2, active compounds read low 1.02 | locus YOR270C, strain vph1, active compounds read low 1.01 | locus YOR290C, strain snf2, active compounds read low 0.992 | locus YPL051W, strain arl3, active compounds read low 1.02 | locus YPL078C, strain atp4, active compounds read low 1.01 | locus YPL106C, strain sse1, active compounds read low 0.978 | locus YPL240C, strain hsp82, active compounds read low 0.994 | locus YPL256C, strain CLN2, active compounds read low 0.99
